Test [1] can be described thus: ATG_E_Box_CIS: Attagene CIS-FACTORIAL HepG2 Assay for human Enhancer Box (E-box) (AID 2282936). The settings on record: HepG2 E-box cis-reporter transcription, actives raise or lower the signal. An outline of the steps: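 DMSO served as negative control and baseline for bidirectional fitting. Human hepatoma HepG2 cells, transiently transfected with cis-reporter constructs, were dosed 24 h; reporter mRNA read by RT-PCR and capillary electrophoresis.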

A short description of test [2]: ATG_M_61_CIS: Attagene CIS-FACTORIAL HepG2 Assay for M61 Transcription Factor (Internal Marker) (AID 2282937). The settings on record: HepG2 Attagene CIS-FACTORIAL M61 internal marker reporter; actives raise or lower the signal. An outline of the steps: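 HepG2 cells transiently transfected with multiplexed cis-promoter reporter units reporting endogenous transcription factor activity, measured 24 h after dosing. Reporter mRNA quantified by RT-PCR and capillary electrophoresis; bidirectional fit against DMSO baseline.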

Test [3] can be described thus: ATG_EGR_CIS: Attagene CIS-FACTORIAL HepG2 Assay for human Early Growth Response 1 (EGR1) (AID 2282938). The following applies: HepG2 Attagene CIS-FACTORIAL EGR reporter mRNA; actives raise or lower the signal. An outline of the steps: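 HepG2 cells transiently transfected with cis-element-driven multiplexed reporter units, dosed for 24 h. EGR1-element reporter mRNA quantified by RT-PCR, 6-FAM labelling, HpaI digestion and capillary electrophoresis; bidirectional fit versus DMSO.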

Test [4] in a line: ATG_M_19_CIS: Attagene CIS-FACTORIAL HepG2 Assay for M19 Transcription Factor (Internal Marker) (AID 2282939). The following applies: HepG2 Attagene CIS-FACTORIAL M19 internal marker reporter; actives raise or lower the signal. The method in brief:
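Following a 24 h exposure, RNA from transfected HepG2 cells was reverse-transcribed, PCR-amplified with reporter-specific primers, end-labelled with 6-FAM and HpaI-digested before capillary separation. Values represent gain or loss versus DMSO.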

Test [5] can be described thus: ATG_ERE_CIS: Attagene CIS-FACTORIAL HepG2 Assay for Estrogen Response Element (ERE) (AID 2282940). The settings on record: HepG2 ERE cis-reporter, Attagene RNA transcript; actives raise or lower the signal. The method in brief:
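HepG2, transient cis-reporter units, 24 h exposure. RNA isolated, oligo(dT) RT, reporter-specific PCR, FAM extension, HpaI cut, CE detection. Gain/loss-of-signal vs DMSO.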

Test [6] can be described thus: ATG_Ets_CIS: Attagene CIS-FACTORIAL HepG2 Assay for human Erythroblast Transformation Specific (ETS) (AID 2282941). The following applies: HepG2 ETS cis-reporter transcription, actives raise or lower the signal. An outline of the steps: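 HepG2 cells transfected with multiple cis-regulated reporter units measuring endogenous ETS-driven transcription, 24 h after dosing. Reporter mRNA quantified by RT-PCR with capillary electrophoresis; bidirectional fit relative to DMSO.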

The target in test [7] is Hepatocyte nuclear factor 3-beta (Homo sapiens) (UniProt Q9Y261). The test is described as follows: ATG_FoxA2_CIS: Attagene CIS-FACTORIAL HepG2 Assay for human Forkhead box A2 (FOXA2) (AID 2282942). The settings on record: HepG2 cis-reporter transcription factor activity, 24 h; actives raise or lower the signal. The method in brief: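 HepG2 transiently transfected with a multiplexed cis-promoter reporter library read endogenous FOXA2 activity. After 24 h compound exposure, reporter mRNA was quantified by RT-PCR, HpaI digestion and capillary electrophoresis. Bidirectional fit against DMSO.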

Test [8] in a line: ATG_FoxO_CIS: Attagene CIS-FACTORIAL HepG2 Assay for human Forkhead box O (FoxO) (AID 2282943). The settings on record: HepG2 Attagene cis-reporter, FoxO element, mRNA; actives raise or lower the signal. The method in brief: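 Endogenous transcription factor activity read from multiplexed cis-promoter reporter transcripts in transiently transfected HepG2, 24 h after dosing. Reporter RNA measured via RT-PCR plus capillary electrophoresis of FAM-labeled products; gain or loss relative to DMSO.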

The nature of test [9]: ATG_GATA_CIS: Attagene CIS-FACTORIAL HepG2 Assay for human GATA Binding Protein (AID 2282944). The following applies: HepG2 GATA cis-element reporter, Attagene multiplex mRNA; actives raise or lower the signal. The method in brief: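 DMSO serves as negative control and baseline for bidirectional fitting of reporter mRNA changes. HepG2 cells bearing transiently transfected cis-promoter reporters were exposed 24 h; transcripts detected via RT-PCR and capillary electrophoresis.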

The nature of test [10]: ATG_GLI_CIS: Attagene CIS-FACTORIAL HepG2 Assay for human Zinc Finger Protein GLI1 (AID 2282945). The settings on record: HepG2, Attagene cis-factorial reporter mRNA, GLI element; actives raise or lower the signal. The method in brief:
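Bidirectional curve fits relative to DMSO, using reporter mRNA levels from RT-PCR plus capillary electrophoresis. Cells were HepG2 transiently carrying cis-regulated reporter constructs, harvested 24 h after dosing.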

The nature of test [11]: ATG_GRE_CIS: Attagene CIS-FACTORIAL HepG2 Assay for human Glucocorticoid Response Elements (GRE) (AID 2282947). The following applies: HepG2 GRE cis-reporter, Attagene multiplex mRNA; actives raise or lower the signal. The method in brief: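 Assay uses human hepatoma HepG2 cells transfected with cis-promoter reporter units, exposed 24 h. mRNA from reporters detected by RT-PCR plus capillary electrophoresis; DMSO serves as negative control and baseline.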

A short description of test [12]: ATG_ISRE_CIS: Attagene CIS-FACTORIAL HepG2 Assay for human Interferon Regulatory Factor 1 (IRF1) binding to an Interferon-Stimulated Response Element (ISRE) (AID 2282948). The settings on record: HepG2 ISRE cis-reporter (Attagene), mRNA transcription readout; actives raise or lower the signal. An outline of the steps:
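Transiently transfected HepG2 cells carrying cis-element reporter units, dosed 24 hours. Reporter mRNA quantified by RT-PCR, fluorescent primer extension, HpaI digestion and capillary electrophoresis. Bidirectional fitting relative to DMSO.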

Test [13] in a line: ATG_M_32_CIS: Attagene CIS-FACTORIAL HepG2 Assay for M32 Transcription Factor (Internal Marker) (AID 2282949).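 Note: background control marker of the multiplexed CIS panel rather than a real target.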 The settings on record: HepG2 Attagene cis-factorial M32 reporter, mRNA; actives raise or lower the signal. The method in brief:
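Following 24 h chemical exposure of HepG2 cells transiently expressing cis-promoter reporter constructs, reporter transcript levels were determined by RT-PCR with fluorescent labelling and capillary electrophoresis, then fitted bidirectionally against DMSO.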

Test [14] is described as follows: ATG_M_06_CIS: Attagene CIS-FACTORIAL HepG2 Assay for M06 Transcription Factor (Internal Marker) (AID 2282950). The following applies: HepG2 Attagene CIS-FACTORIAL M06 internal marker reporter; actives raise or lower the signal. An outline of the steps: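 Fluorescence-labelled RT-PCR products from cis-promoter reporter units, cut with HpaI and resolved by capillary electrophoresis, give the signal. Cells are human HepG2, dosed for 24 h. Serves as background control, fitted relative to DMSO.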

Test [15] concerns the target Hypoxia-inducible factor 1-alpha (Homo sapiens) (UniProt Q16665). The test is described as follows: ATG_HIF1a_CIS: Attagene CIS-FACTORIAL HepG2 Assay for human Hypoxia Inducible Factor 1 (HIF1A) (AID 2282951). The following applies: HepG2 Attagene cis-factorial HIF1a reporter transcription; actives raise or lower the signal. The method in brief: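 HepG2 cells transiently transfected with multiple cis-regulated reporter transcription units measure endogenous transcription factor activity. After 24 h exposure, reporter mRNA is quantified by RT-PCR with 6-FAM labelling, HpaI digestion and capillary electrophoresis. Bidirectional fitting against DMSO.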

The target of test [16] is Hepatocyte nuclear factor 6 (Homo sapiens) (UniProt Q9UBC0). The experiment in a line: ATG_HNF6_CIS: Attagene CIS-FACTORIAL HepG2 Assay for human Hepatocyte Nuclear Factor 6 (HNF6) (AID 2282952). The settings on record: HepG2 Attagene cis-factorial HNF6 reporter transcription; actives raise or lower the signal. An outline of the steps:
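HepG2 cells transiently transfected with cis-element-driven multiple reporter transcription units, dosed 24 h; reporter mRNA quantified by RT-PCR, FAM primer extension, HpaI digestion and capillary electrophoresis; bidirectional fit versus DMSO baseline.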

Test [17] deals with Heat shock factor protein 1 (Homo sapiens) (UniProt Q00613). The test is described as follows: ATG_HSE_CIS: Attagene CIS-FACTORIAL HepG2 Assay for human Heat Shock Transcription Factor 1 (HSE) (AID 2282953). The following applies: HepG2 HSE cis-reporter, Attagene RNA transcription; actives raise or lower the signal. The method in brief: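 After a 24 h incubation with test chemical, transfected HepG2 cells were harvested for RNA; reporter transcripts were measured by RT-PCR and capillary electrophoresis. Values reflect gain or loss of signal relative to DMSO.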

The nature of test [18]: ATG_MRE_CIS: Attagene CIS-FACTORIAL HepG2 Assay for human Metal Responsive Element (MRE) (AID 2282954). The settings on record: HepG2 MRE cis-reporter transcription, Attagene multiplex; actives raise or lower the signal. The method in brief:
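After a 24 h chemical exposure, transiently transfected HepG2 cells yield RNA whose reporter sequences are amplified, FAM-labelled and sized by capillary electrophoresis. Curves are fitted bidirectionally relative to DMSO.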

A short description of test [19]: ATG_PBREM_CIS: Attagene CIS-FACTORIAL HepG2 Assay for human Phenobarbital-responsive Enhancer Module (PBREM) (AID 2282955). The following applies: HepG2 PBREM cis-reporter, Attagene multiplexed transcription; actives raise or lower the signal. An outline of the steps:
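HepG2 cells transiently transfected with multiple cis-regulated reporter units measure endogenous transcription factor activity; 24 h compound exposure. Reporter mRNA quantified by RT-PCR, fluorescent labelling, HpaI digestion and capillary electrophoresis; bidirectional fit versus DMSO.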

For test [20], the target named is Bile acid receptor (Homo sapiens) (UniProt Q96RI1). The experiment in a line: ATG_IR1_CIS: Attagene CIS-FACTORIAL HepG2 Assay for human Nuclear Receptor Subfamily 1 Group H Member 4 (NR1H4), IR1 submotif (AID 2282946). The following applies: IR1 reporter transcription, actives raise or lower the signal. An outline of the steps: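 Cells (human HepG2) carry transiently transfected cis-promoter reporter transcription units. Compounds are incubated 24 h, total RNA is reverse-transcribed and amplified, and labelled fragments are resolved by capillary electrophoresis. Curves use DMSO as baseline.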

Active and inactive are the calls of the source. Rule for the calls: active = hit-call score of the fitted dose curve at least 0.9, where 1 is the maximum; inactive = score below 0.9.

Here are results for 4 molecules from PubChem BioAssay (EPA / NIEHS).

Hepatocyte nuclear factor 6 (Homo sapiens), sequence (Q9UBC0 whole entry, looked up): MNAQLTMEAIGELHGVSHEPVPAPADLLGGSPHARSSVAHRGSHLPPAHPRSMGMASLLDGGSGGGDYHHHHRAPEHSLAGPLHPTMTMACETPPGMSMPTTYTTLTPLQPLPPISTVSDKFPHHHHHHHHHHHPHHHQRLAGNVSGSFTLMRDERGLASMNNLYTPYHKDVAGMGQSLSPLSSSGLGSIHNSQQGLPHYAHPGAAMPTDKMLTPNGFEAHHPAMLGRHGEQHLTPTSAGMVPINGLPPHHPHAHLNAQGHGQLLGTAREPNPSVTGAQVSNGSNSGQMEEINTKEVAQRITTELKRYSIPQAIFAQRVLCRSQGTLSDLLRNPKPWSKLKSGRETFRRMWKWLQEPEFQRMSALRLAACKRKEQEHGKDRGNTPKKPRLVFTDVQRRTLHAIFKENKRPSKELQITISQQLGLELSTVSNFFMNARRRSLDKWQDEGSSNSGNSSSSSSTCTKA
Heat shock factor protein 1 (Homo sapiens), sequence (Q00613 whole entry, looked up): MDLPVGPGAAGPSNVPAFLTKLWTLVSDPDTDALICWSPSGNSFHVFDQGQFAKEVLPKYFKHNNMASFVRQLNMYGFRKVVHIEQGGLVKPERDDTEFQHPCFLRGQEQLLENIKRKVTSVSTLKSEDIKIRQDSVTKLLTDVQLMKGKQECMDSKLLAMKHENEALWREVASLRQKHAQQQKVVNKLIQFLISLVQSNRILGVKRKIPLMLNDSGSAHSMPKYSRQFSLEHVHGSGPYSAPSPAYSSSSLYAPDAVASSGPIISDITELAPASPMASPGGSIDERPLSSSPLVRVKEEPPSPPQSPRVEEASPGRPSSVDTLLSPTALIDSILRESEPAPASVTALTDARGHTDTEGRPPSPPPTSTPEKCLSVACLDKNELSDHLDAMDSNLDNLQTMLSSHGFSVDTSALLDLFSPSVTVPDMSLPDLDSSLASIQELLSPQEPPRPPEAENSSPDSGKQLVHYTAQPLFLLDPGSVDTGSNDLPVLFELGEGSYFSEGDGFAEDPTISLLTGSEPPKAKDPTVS
Hepatocyte nuclear factor 3-beta (Homo sapiens), sequence (Q9Y261 whole entry, looked up): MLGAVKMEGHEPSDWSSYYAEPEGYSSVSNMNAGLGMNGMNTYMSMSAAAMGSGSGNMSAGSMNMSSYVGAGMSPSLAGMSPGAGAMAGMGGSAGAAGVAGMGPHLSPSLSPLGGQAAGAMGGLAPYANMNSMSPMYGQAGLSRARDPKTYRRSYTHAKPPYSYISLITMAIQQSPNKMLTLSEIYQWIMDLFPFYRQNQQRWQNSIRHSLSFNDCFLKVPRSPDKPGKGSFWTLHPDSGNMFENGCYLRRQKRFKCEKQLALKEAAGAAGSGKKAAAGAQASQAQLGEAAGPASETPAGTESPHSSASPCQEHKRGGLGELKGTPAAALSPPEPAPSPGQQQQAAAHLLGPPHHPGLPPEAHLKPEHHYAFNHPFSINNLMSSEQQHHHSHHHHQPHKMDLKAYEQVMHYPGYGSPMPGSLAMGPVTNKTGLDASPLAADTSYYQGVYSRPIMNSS
Hypoxia-inducible factor 1-alpha (Homo sapiens), sequence (Q16665 whole entry, looked up): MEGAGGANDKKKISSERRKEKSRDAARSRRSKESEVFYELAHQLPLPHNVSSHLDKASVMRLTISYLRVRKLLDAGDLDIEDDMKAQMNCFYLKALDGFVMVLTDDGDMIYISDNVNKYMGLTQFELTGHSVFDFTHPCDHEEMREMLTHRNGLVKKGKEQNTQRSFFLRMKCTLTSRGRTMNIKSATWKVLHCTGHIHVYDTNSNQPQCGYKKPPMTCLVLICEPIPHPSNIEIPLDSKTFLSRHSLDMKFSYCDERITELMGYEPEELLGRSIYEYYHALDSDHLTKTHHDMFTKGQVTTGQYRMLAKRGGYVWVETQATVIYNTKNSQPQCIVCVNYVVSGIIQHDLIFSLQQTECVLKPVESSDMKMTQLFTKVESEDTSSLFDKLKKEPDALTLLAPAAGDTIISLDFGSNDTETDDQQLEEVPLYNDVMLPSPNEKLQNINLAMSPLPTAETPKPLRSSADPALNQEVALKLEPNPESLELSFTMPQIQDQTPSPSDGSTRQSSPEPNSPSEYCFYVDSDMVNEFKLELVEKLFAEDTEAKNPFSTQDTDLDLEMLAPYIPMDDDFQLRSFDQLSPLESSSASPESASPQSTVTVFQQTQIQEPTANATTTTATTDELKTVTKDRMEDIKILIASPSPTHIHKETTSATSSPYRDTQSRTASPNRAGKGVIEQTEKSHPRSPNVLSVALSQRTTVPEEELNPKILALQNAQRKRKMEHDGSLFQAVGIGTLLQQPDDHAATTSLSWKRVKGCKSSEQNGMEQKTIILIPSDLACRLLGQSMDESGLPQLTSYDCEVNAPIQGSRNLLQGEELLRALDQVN
Bile acid receptor (Homo sapiens), sequence (Q96RI1 whole entry, looked up, the tested form may be a part): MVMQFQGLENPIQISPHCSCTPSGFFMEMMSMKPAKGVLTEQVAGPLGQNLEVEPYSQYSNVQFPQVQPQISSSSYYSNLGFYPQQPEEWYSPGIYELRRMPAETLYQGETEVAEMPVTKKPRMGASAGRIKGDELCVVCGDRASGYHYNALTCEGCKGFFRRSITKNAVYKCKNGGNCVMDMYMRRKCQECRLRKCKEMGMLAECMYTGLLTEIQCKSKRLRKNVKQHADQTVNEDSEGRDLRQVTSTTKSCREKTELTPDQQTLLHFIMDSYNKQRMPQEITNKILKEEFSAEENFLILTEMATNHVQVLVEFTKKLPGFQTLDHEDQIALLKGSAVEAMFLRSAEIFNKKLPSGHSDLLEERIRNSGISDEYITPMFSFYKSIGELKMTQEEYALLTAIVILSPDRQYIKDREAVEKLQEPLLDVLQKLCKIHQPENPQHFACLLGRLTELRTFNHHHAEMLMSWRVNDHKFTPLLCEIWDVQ

On to `Cc1ccc2c(c1)C(=O)c1ccccc1C2=O`, for which the result in test [1], in test [2], in test [3], in [4], in test [6] and in [7] was inactive. The outcome in test [8], in test [9], in test [10], in test [11], in [12] and in [13] was inactive. Besides, the result in [14], in test [15], in test [16], in test [17], in test [18] and in test [19] was inactive. In addition, the AC50 in test [5] is 12.2 µM (active).

`CCC(C)C=O` (stereo not drawn): the result in [1], in [2], in test [3], in test [4], in test [5] and in [6] was inactive. Moreover, the result in test [7], in test [8], in test [9], in test [10], in [20] and in test [12] was inactive. The outcome in test [13], in test [14], in test [15], in test [16], in test [17] and in test [18] was inactive. For the same molecule, the outcome in test [19] was inactive.

As for `Cc1cc(=O)n(-c2ccccc2)n1C`, the result in test [1], in test [2], in test [3], in [4], in [5] and in [6] was inactive. Also, the outcome in [7], in test [8], in [9], in [10], in [20] and in test [12] was inactive. For the same molecule, the call in test [13], in [14], in test [16], in [18] and in [19] was inactive.

`C=C[Si](C)(C)O[Si](C)(C)C=C`: the outcome in test [1], in test [2], in [3], in test [4], in test [5] and in test [6] was inactive. The molecule was classed as inactive in [7], in test [8], in test [9], in [10], in test [11] and in test [12]. Also, the result in [13], in test [14], in test [15], in test [16], in test [17] and in [18] was inactive.
